HCMV antiviral = qHTS Assay for inhibitors of the human cytomegalovirus (HCMV); HFF cells, HCMV-luciferase reporter, 72 h; stronger effect = lower value; activity change, negative = inhibition, % at 57.5 µM; hit rate 4.5% among 410,000; AID 1259415, 2018; in the data active = activity change below about -60%; inconclusive = no clear call, values can overlap the other calls; inactive = above about -39%
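Screen run at 2 compound doses on HFFs infected with reporter HCMV, MOI 1 PFU/cell. Luciferase activity from cell lysates at 72 h post infection gave inhibition relative to buffer-only and Salinomycin wells.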
FMDV antiviral = High Throughput Screening for Foot and Mouth Disease Virus Antivirals; Potency, µM (doses to about 57.9 µM), without a hit: at the top dose activity change, negative = inhibition, most hits filed as inhibitors; hit rate 1.2% among 410,000; FMDV antiviral cell-based qHTS; calls by dose curve; tested in HEK293T cells; note: read-out not given here; potency is the fitted concentration of half-maximal effect; nearly all actives have a fitted effect of over 45% in size
HCV inhibitor = qHTS Assay for Inhibitors of Hepatitis C Virus (HCV). Huh7.5.1 HCVcc-Cre infection, luciferase reporter, 44 h. Potency, µM (titrated, usually from 41.8 µM), for inactives: top-dose activity change, negative = inhibition, usual class: inhibitors. hit rate 3.4% among 340,000. AID 651820, 2012; note: potency is the fitted concentration of half-maximal effect
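HCVcc-Cre virus at an moi near 0.5 was added right after compound to cells cultured 4 h from seeding (1,000 cells/well). Luciferase activity was determined 44 h later, 15 min after substrate addition at RT.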
MARV entry inh = qHTS for inhibitors of binding or entry into cells for Marburg Virus; hit rate 1.8% among 300,000; Potency, µM (highest dose often 37.8 µM), for inactives: at the top dose activity change, negative = inhibition, actives largely listed as inhibitors; AID 540276, 2011; Marburg virus pseudotyped entry inhibition, cell reporter; calls by dose curve; tested in HEK293 cells; note: potency is the fitted concentration of half-maximal effect
LASV entry inh = qHTS for Inhibitors of binding or entry into cells for Lassa Virus | Lassa virus pseudotype entry inhibition, cell reporter | Potency, µM (highest dose often 37.9 µM), inactives show at the top dose activity change, negative = inhibition, actives largely listed as inhibitors | hit rate 1.2% among 300,000 | AID 540256, 2011; calls by dose curve; tested in HEK293 cells; note: potency is the fitted concentration of half-maximal effect; nearly all actives have a fitted effect of over 50% in size
Giardia FBPA inh-1 = qHTS Assay for Inhibitors of Fructose-1,6-bisphosphate Aldolase from Giardia Lamblia; Potency, µM (doses to about 59.6 µM), inactives show top-dose activity, negative = inhibition, actives largely listed as inhibitors; purified Giardia FBPA; hit rate 0.71% among 290,000; A8B2U2; note: potency is the fitted concentration of half-maximal effect; nearly all actives have a fitted effect of over 55% in size
Target sequence (A8B2U2 whole entry, looked up): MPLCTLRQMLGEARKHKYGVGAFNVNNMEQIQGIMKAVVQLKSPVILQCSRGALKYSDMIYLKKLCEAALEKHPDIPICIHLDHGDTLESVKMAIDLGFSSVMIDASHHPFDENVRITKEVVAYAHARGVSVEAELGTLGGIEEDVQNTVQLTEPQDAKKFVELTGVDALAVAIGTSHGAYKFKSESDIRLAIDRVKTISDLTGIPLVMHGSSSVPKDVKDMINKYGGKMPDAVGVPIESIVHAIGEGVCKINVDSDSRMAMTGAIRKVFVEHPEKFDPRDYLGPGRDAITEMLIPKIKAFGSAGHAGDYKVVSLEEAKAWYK
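Giardia FBPA (40 nM reagent) was preincubated 10 min at RT with compound (up to 57.5 uM final), then substrate plus GAPDH/TPI/NAD/arsenate coupling system with diaphorase/resazurin was added; resorufin fluorescence (525/598 nm) was read after 20 min.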
Giardia growth = qHTS Assay for Inhibitors of Fructose-1,6-bisphosphate Aldolase from Giardia Lamblia: Giardia lamblia growth inhibition; Potency, µM (highest dose often 57.5 µM), without a hit: top-dose activity change, negative = inhibition, usual class: inhibitors; shares compounds with Giardia FBPA inh-1; hit rate 5% among 1,500; Giardia lamblia trophozoite growth inhibition; AID 2785, 2010;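 note: potency is the fitted concentration of half-maximal effect; trophozoites exposed to compound for 48 h at 37 °C; nearly all actives have a fitted effect of over 70% in size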
Mammalian tox = qHTS Assay for Inhibitors of Fructose-1,6-bisphosphate Aldolase from Giardia Lamblia: Mammalian cellular toxicity; shares compounds with Giardia FBPA inh-1; mammalian cell viability counter-screen, qHTS; Potency, µM (series often up to 57.5 µM), for the others: at the top dose viability change, negative = toxicity, most hits filed as inhibitors; hit rate 4% among 1,500;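 note: Chinese hamster ovary cells used as mammalian cytotoxicity surrogate; viability measured as cellular ATP by luminescence; potency is the fitted concentration of half-maximal effect; compound exposure lasted 48 h before reading; nearly all actives have a fitted effect of over 60% in size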
Giardia FBPA inh-2 = qHTS Assay for Inhibitors of Fructose-1,6-bisphosphate Aldolase from Giardia Lamblia: Primary screen confirmation; AID 2787, 2010; shares compounds with Giardia FBPA inh-1; hit rate 5% among 1,500; purified Giardia aldolase enzyme activity, qHTS; Potency, µM (titrated, usually from 57.5 µM), for inactives: at the highest dose activity change, negative = inhibition, hits mostly inhibitors; note: potency is the fitted concentration of half-maximal effect; nearly all actives have a fitted effect of over 45% in size
Rabbit aldolase = qHTS Assay for Inhibitors of Fructose-1,6-bisphosphate Aldolase from Giardia Lamblia: Rabbit FBPA Selectivity | shares compounds with Giardia FBPA inh-1 | Rabbit muscle FBPA enzyme inhibition, selectivity counter-screen | Potency, µM (doses to about 57.5 µM), inactives show at the top dose activity, negative = inhibition, most hits filed as inhibitors | hit rate 4% among 1,500 | AID 2794, 2010; note: potency is the fitted concentration of half-maximal effect; nearly all actives have a fitted effect of over 60% in size
GAPDH coupling = qHTS Assay for Inhibitors of Fructose-1,6-bisphosphate Aldolase from Giardia Lamblia: Coupling assay counterscreen confirmation | shares compounds with Giardia FBPA inh-1 | AID 2795, 2010 | Potency, µM (doses to about 57.5 µM), for inactives: at the highest dose activity change, negative = inhibition, actives largely listed as inhibitors | hit rate 6% among 1,500 | GAPDH coupling enzyme counterscreen, biochemical, qHTS; note: potency is the fitted concentration of half-maximal effect; nearly all actives have a fitted effect of over 55% in size
The depositor's hits bear a star; ? = inconclusive; . = no result given; [ ] = dose if it differs, or a comment. An excerpt weighted towards active compounds, which were near 8.3% of everything screened. Unless noted, calls come from the whole dose curve; as a rule, active = well fitted curve in the direction sought with a large enough effect; inconclusive = small, poorly fitted or top-dose-only effect, or another doubt; inactive = no such curve, though single readings can be large; an effect the other way counts as inactive or inconclusive. % is set by controls: 0 for no effect and ±100 for the full control effect.

SMILES	HCMV antiviral	FMDV antiviral	HCV inhibitor	MARV entry inh	LASV entry inh	Giardia FBPA inh-1	Giardia growth	Mammalian tox	Giardia FBPA inh-2	Rabbit aldolase	GAPDH coupling
Cc1ccc2cc3c(N)nn(C(=O)c4cccc(F)c4)c3nc2c1	-11	-1%	.	4%[46.1 µM]	8%[46.1 µM]	.	.	.	.	.	.
N#CC1=C(N)n2c(s/c(=C\c3ccco3)c2=O)=C(C#N)C1c1ccco1 (centres undefined)	46	-18%	5%	?	-2%	?	.	.	.	.	.
Cc1ccc(CN(C(=O)c2ccc(OCC(C)C)cc2)c2ccccn2)o1	82	76%	.	?	17%[46.1 µM]	.	.	.	.	.	.
C=CCN=c1scc(C)n1/N=C/c1ccc(O)c(O)c1	-97*	77%	11µM*	.	.	22µM*	8%	-19%	-25%	-29%	-18%
CC(=O)c1c(C)nc(-c2ccc(Cl)cc2)nc1N	73	22%	-4%	12%[46.1 µM]	29%[46.1 µM]	5µM*	-29%[38.3 µM]	4%	9%	15%	0%
O=C(Nc1cccn(Cc2c(F)cccc2Cl)c1=O)NC1CCCCC1	?	-4%	?	.	.	?	.	.	.	.	.
CCN(CC)S(=O)(=O)c1ccc(C)c(NC(=O)CN2CCN(Cc3ccccc3)CC2)c1	-33	-22%	-19%	.	.	20µM*	-11%[10.4 µM]	-28%	2%	-1%	8%
COC(=O)c1c(-c2ccc(OC)c(OC)c2)csc1N	19	-19%	19%	0%	6%	18µM*	-30%	-13%	?	-13%	-12%
O=C(CCN1CCc2ccccc2C1)Nc1ccccc1	-13	20%	-16%	?	21%	16µM*	26%	13%	-1%	-3%	7%
O=C(CSc1ncc2c(n1)-c1ccccc1N(Cc1ccccc1)S2(=O)=O)Nc1ccccc1	3	8%	.	.	8%[46.1 µM]	.	.	.	.	.	.
O=C(NC(=S)N1CCCCC1)c1csc([N+](=O)[O-])c1	?	26%	-3%	7%[46.1 µM]	-11%	13µM*	1µM*	-3%	-2%	5%	10%
O=C(NC(=S)NNC(=O)c1ccccc1O)c1ccccc1	119	0%	-21%	-13%[46.1 µM]	-13%[46.1 µM]	?	?	-21%	0%	2%	-17%
COC(=O)[C@@H]1CC[C@H](C)[C@@H](c2ccc(C)cc2)N1C(=O)c1ccc(C=NO[C@@H](C)c2cc(-c3c(C)cc(C)cc3C)no2)cc1	.	.	.	6%[14.2 µM]	.	.	.	.	.	.	.
Cc1cccc(CN2CCN(Cc3ccco3)CC2)c1	-1	9%	2%	.	.	?	.	.	.	.	.
CN(CC(=O)Nc1cccc(F)c1)C(=O)C1CC(=O)N(Cc2ccco2)C1 (centres undefined)	-17	4%	2%	-1%[46.1 µM]	-4%	.	.	.	.	.	.
Brc1ccc(CN2CCN(Cc3c[nH]c4ccccc34)CC2)cc1	?	-19%	?	?	?	14µM*	20µM*	-8%	-4%	1%	1%
